Among the data in PubChem BioAssay AID1421 (Emory University Molecular Libraries Screening Center, 2008) are PGE2 EC50 with compound values, retold here.

Hit rate of the full screen: of about 1,300 compounds, about 140 (11%) were called active. The rule behind the calls is not given here. A selection follows. Entries with a potency or affinity are not part of this list.

Sequence of Prostaglandin E2 receptor EP2 subtype (Homo sapiens) (P43116 whole entry, looked up): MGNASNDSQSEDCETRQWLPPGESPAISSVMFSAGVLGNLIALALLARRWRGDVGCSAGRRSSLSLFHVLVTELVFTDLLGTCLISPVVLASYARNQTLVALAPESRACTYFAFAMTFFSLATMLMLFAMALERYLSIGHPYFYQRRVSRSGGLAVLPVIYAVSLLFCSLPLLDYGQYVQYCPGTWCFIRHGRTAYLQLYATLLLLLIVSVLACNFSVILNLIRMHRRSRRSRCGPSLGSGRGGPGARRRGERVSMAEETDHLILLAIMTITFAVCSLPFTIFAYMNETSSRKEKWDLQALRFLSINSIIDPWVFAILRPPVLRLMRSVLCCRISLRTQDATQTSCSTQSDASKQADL

This test addresses Prostaglandin E2 receptor EP2 subtype (Homo sapiens) (UniProt P43116). In words: EP2 receptor modulators, dose response, cell-based, human EP2, PGE2 EC50 shift (AID 1421). To be noted: EP2-expressing cells, PGE2 EC50 shift by compound; at 20 µM.
As to `Cc1ccccc1NC(=O)/C(=C/c1ccccc1)c1ccccc1`, the PGE2 EC50 with compound was 0.24 nM (inactive).

As for `CCc1ccccc1NC(=O)/C(=C/c1ccco1)c1ccccc1`, the PGE2 EC50 with compound is 0.16 nM (inactive). For `O=C(O)COc1cccc(NC(=O)c2ccccc2)c1` the value was 1.05 nM (inactive).

Regarding `Nc1c(C(=O)NCc2ccccc2)c2nc3ccccc3nc2n1CCCN1CCOCC1`, the PGE2 EC50 with compound is 0.76 nM (inactive). In the case of `Nc1c(C(=O)NCc2ccco2)c2nc3ccccc3nc2n1CCc1ccccc1` it was 1.38 nM (inactive); in that of `CCOC(=O)c1c(NC(=O)CN2CCCCC2)sc2c1CCN(C(=O)OCC)C2`, 0.83 nM (inactive).

Regarding `CCOC(=O)c1c(NC(=O)c2ccoc2C)sc(C(=O)N(C)C)c1C`, the PGE2 EC50 with compound was 0.6 nM (inactive).

For `CCOC(=O)c1c(NC(=O)c2cccnc2)sc(C)c1C`, the PGE2 EC50 with compound is 0.31 nM (inactive). For `CCCCNCC(=O)Nc1sc(C)c(C)c1C(=O)OCC` the value was 0.33 nM (inactive); for `Cc1ccccc1-n1c(=O)[nH]c(=O)c2c(N)c(C(=O)c3ccc(Cl)cc3)sc21`, 0.74 nM (inactive); for `S=c1[nH]nc(-c2ccco2)n1/N=C/c1ccc(Cl)cc1Cl`, 2.86 nM (inactive). Turning to `CCOP(=O)(c1ccccc1)c1nc(-c2ccccc2C)oc1N1CCCCC1` (centres undefined), the PGE2 EC50 with compound was 0.42 nM (inactive).

With `CSc1nc(Sc2ccccc2)c2ccccc2n1`, the PGE2 EC50 with compound is 0.21 nM (inactive). For `C=CCSc1nc2ccccc2n1S(=O)(=O)c1ccc(C)cc1` the value was 0.5 nM (inactive). For `C=CCSc1nc2ccccc2c(=O)n1Cc1ccccc1` the value was 0.31 nM (inactive). For `CCCC1=C(C(=O)OCC)C(c2cccs2)C(C#N)=C(N)O1` (centres undefined) the value was 0.32 nM (inactive); for `COc1ccc(-n2c(COc3cccc4ccccc34)nnc2SCC(=O)NCc2ccco2)cc1`, 0.72 nM (inactive). Turning to `CCCCCCn1c(COc2ccccc2F)nnc1SCC(=O)N1c2ccccc2NC(=O)C1(C)C`, the PGE2 EC50 with compound is 0.69 nM (inactive). For `CCOC(=O)c1sc2nc(C)nc(N3CCN(c4ncccn4)CC3)c2c1C` the value was 0.7 nM (inactive); for `Cc1ccc(C(Sc2ccccc2)C(Cn2cncn2)C(=O)c2ccccc2)cc1` (centres undefined), 0.38 nM (inactive); for `Clc1ccc(-c2ccc(/C=N/Nc3cc(N4CCOCC4)nc(N4CCOCC4)n3)o2)cc1`, 0.09 nM (inactive). In the case of `CC(C)c1ccc(/C=N/Nc2cc(N3CCOCC3)nc(N3CCOCC3)n2)cc1` it was 0.21 nM (inactive); in that of `Cc1ccc(-c2cc3ccccc3nc2N2CCOCC2)cc1`, 0.38 nM (inactive); in that of `Cc1ccc(-c2nc(P(=O)(c3ccccc3)c3ccccc3)c(N3CCOCC3)o2)cc1`, 0.39 nM (inactive).

In the case of `Cc1cccc(Oc2sc(C(=O)c3ccccc3)c(N)c2C#N)c1`, the PGE2 EC50 with compound was 0.48 nM (inactive). In the case of `C[C@H](C(=O)c1ccccc1)[C@@H](c1ccccc1)N1CCOCC1` it was 0.33 nM (inactive); in that of `Cc1ccc2[nH]c3c(=S)nc[nH]c3c2c1`, 10.1 nM (inactive).

For `CN(C)c1nc(-c2ccccc2)c2cnn(Cc3ccccc3)c2n1`, the PGE2 EC50 with compound is 0.17 nM (inactive). In the case of `Cc1cccc(CSc2ncnc3ccccc23)c1` it was 0.37 nM (inactive); in that of `CC1(c2ccccc2)CC(C)(C)N(C(=O)C2CCCO2)c2ccccc21` (centres undefined), 0.39 nM (inactive). For `CCc1ccc2[nH]c(=O)c(CN(Cc3nnnn3C3CCCC3)C3CCCCC3)cc2c1` the value was 0.64 nM (inactive); for `O=C(Nc1ccccc1-c1nc2ccccc2s1)c1ccc(Br)o1`, 0.41 nM (inactive); for `O=C(Nc1ccccc1Oc1ccccc1)c1ccc(Br)o1`, 0.3 nM (inactive). For `CCOC(=O)c1cnc2ccc(OCC)cc2c1N(C)Cc1ccccc1` the value was 0.07 nM (inactive). Take `CCCCOc1ccccc1Cn1c(=O)oc2ccccc21`: the PGE2 EC50 with compound is 0.29 nM (inactive).

Consider `CCCOc1ccccc1Cn1c(=O)oc2ccc(C)cc21`, for which the PGE2 EC50 with compound is 0.27 nM (inactive). In the case of `CC(C)NC(=S)N/N=C1\CCCCC1C1CCCCC1` (centres undefined), the PGE2 EC50 with compound is 0.74 nM (inactive). In the case of `CCN(c1cccc(C)c1)S(=O)(=O)c1ccc2c3c(cccc13)C(=O)N2` it was 0.94 nM (inactive); in that of `C#CCn1c(S(=O)(=O)Cc2ccc(F)cc2)nc(-c2ccccc2)c1-c1ccccc1`, 0.37 nM (inactive); in that of `O=C1COc2ccccc2N1Cc1ccccc1Cl`, 0.31 nM (inactive). Consider `CC1(C)OC(c2ccccc2)=C/C(=C/C=Nc2ccccc2)O1`, for which the PGE2 EC50 with compound was 0.33 nM (inactive). For `CCSC1=N/C(=C\c2ccccc2)C(=O)N1c1ccc(OC)cc1` the value was 0.92 nM (inactive). In the case of `CC(=O)c1cc(C#N)c(SCc2ccccc2)nc1C` it was 0.51 nM (inactive); in that of `CCOc1ccc2cc(C#N)c(SCC(=O)NC(C)CC)nc2c1` (centres undefined), 0.8 nM (inactive); in that of `O=C(O)c1oc(C(=O)O)c(C(=O)O)c1C(=O)O`, 0.58 nM (inactive). For `C1=C(c2ccccc2)Nc2ccccc2N=C1c1ccccc1` the value was 0.4 nM (inactive); for `CSc1nnc(-c2ccc(F)cc2)o1`, 1.06 nM (inactive). Regarding `CCOC(=O)CSc1nc(-c2ccccc2)nc2ccccc12`, the PGE2 EC50 with compound was 0.26 nM (inactive). As to `COC(=O)CSc1nc(-c2ccccc2)nc2ccccc12`, the PGE2 EC50 with compound was 0.22 nM (inactive).

For the compound `C=CCn1c(=O)c2c3c(sc2n2c(Nc4ccc(OC)cc4)nnc12)CCCC3`, the PGE2 EC50 with compound is 0.74 nM (inactive). In the case of `CCC(Sc1nc(-c2ccccc2)c(C#N)c(=O)[nH]1)C(=O)Nc1cc(C)on1` (centres undefined) it was 3.58 nM (inactive); in that of `Cc1cc2cc(CN(Cc3nnnn3C3CCCCC3)CC3CCCO3)c(=O)[nH]c2cc1C` (centres undefined), 0.34 nM (inactive). In the case of `Cc1ccccc1C(=O)Nc1ccccc1Sc1ccccc1` it was 0.45 nM (inactive); in that of `O=C(Cc1ccc(F)cc1)Nc1ccccc1Sc1ccccc1`, 0.23 nM (inactive); in that of `COCCCN(C(=O)c1ccco1)c1nc(-c2cc(OC)ccc2OC)cs1`, 0.27 nM (inactive). `CCCCc1nc2sc3c(SCC(=O)NCc4ccco4)ncnc3c2c2c1CCC2`: the PGE2 EC50 with compound is 0.59 nM (inactive). In the case of `CCN(CC)C(=O)CN(c1cc2c(cc1OC)oc1ccccc12)S(=O)(=O)c1ccc(C)cc1` it was 0.39 nM (inactive). In the case of `Cc1cc2ccccc2nc1SCC(=O)NC1CCCCC1` it was 1.22 nM (inactive). In the case of `COc1ccc(-c2nc3c(c(=O)[nH]c(=O)n3Cc3ccccc3)n2Cc2ccccc2)cc1` it was 0.28 nM (inactive); in that of `COc1ccc(-c2nc3ccccc3n2Cc2ccccc2)cc1`, 0.33 nM (inactive); in that of `Cc1ccc(S(=O)(=O)Nc2ccc(Cl)cc2C(=O)c2ccc(F)cc2)cc1`, 1 nM (inactive). In the case of `O=C(/C(=C/O)N=Nc1ccccc1)c1ccc(Cl)cc1`, the PGE2 EC50 with compound is 7.05 nM (inactive). In the case of `O=C(c1ccco1)N(CCC(c1ccccc1)c1ccco1)Cc1ccc(F)cc1` (centres undefined), the PGE2 EC50 with compound was 0.84 nM (inactive). In the case of `Cc1ccc(S(=O)(=O)NCC(=O)N(c2ccccc2)C(C(=O)NCc2ccccc2)c2ccco2)cc1` (centres undefined) it was 0.62 nM (inactive); in that of `CCOC(=O)CC(=O)CSc1ncnc2c1oc1ccccc12`, 2.96 nM (inactive); in that of `N#CCCSc1ncnc2c1oc1ccccc12`, 2.48 nM (inactive). In the case of `Cc1noc(C)c1COC(=O)C(c1ccccc1)c1ccccc1` it was 0.31 nM (inactive); in that of `Cc1cc(=O)oc(C)c1C(=O)OC(C(=O)c1ccccc1)c1ccccc1` (centres undefined), 0.26 nM (inactive); in that of `COc1ccc2cc(CN(Cc3ccco3)C(c3nnnn3C3CCCCC3)C(C)C)c(=O)[nH]c2c1` (centres undefined), 0.82 nM (inactive). On to `COc1ccc2cc3c(N)nn(C(=O)C4CCC(C(C)(C)C)CC4)c3nc2c1` (centres undefined), for which the PGE2 EC50 with compound is 0.34 nM (inactive). For `CCc1nnc2n1N=C(c1ccc(-c3cc(Cl)ccc3Cl)o1)CS2` the value was 0.42 nM (inactive); for `CCOC(=O)c1c(C=O)c(C)n(Cc2ccc(C)cc2)c1C`, 0.36 nM (inactive); for `CCOC(=O)c1c(C=O)c(C)n(Cc2ccccc2Cl)c1C`, 0.46 nM (inactive).

In the case of `Cc1cccc(NC(=O)CSc2ncnc3c2oc2ccccc23)c1`, the PGE2 EC50 with compound is 8.27 nM (inactive). As to `Cc1nc(SCCC(=O)O)c2ccccc2n1`, the PGE2 EC50 with compound is 15.1 nM (inactive).

Consider `COc1cc(/C=C/c2ccc3cccc([N+](=O)[O-])c3n2)ccc1OCC(=O)O`, for which the PGE2 EC50 with compound is 4.66 nM (inactive).

Regarding `COC(=O)C1C(c2ccccc2)C(C(=O)OCc2ccco2)C1c1ccccc1` (centres undefined), the PGE2 EC50 with compound was 0.38 nM (inactive). In the case of `CSc1nc(Oc2ccc(F)cc2)c2ccccc2n1` it was 0.42 nM (inactive). In the case of `Fc1ccc(Sc2nc(-c3ccccc3)nnc2C(F)(F)F)cc1` it was 1.16 nM (inactive). In the case of `Cc1ccc(S(=O)(=O)c2c(C)cc(C)nc2N2CCCCC2)cc1` it was 0.31 nM (inactive); in that of `CC1=C/C(=C(/c2ccc(O)c(C)c2)c2ccccc2C(=O)O)C=CC1=O`, 0.75 nM (inactive). On to `CCOC(=O)c1c(CC(C)C)csc1N`, for which the PGE2 EC50 with compound is 0.39 nM (inactive). For `Cc1cc(Br)c2nc3c(c(C(=O)O)c2c1)CCCCC3` the value was 11.9 nM (inactive); for `O=C(O)NCc1ccccc1` (tested in a mixture with another compound), 0.49 nM (inactive); for `O=C(N/N=C/c1ccc[nH]1)c1ccccc1OCc1ccccc1Cl`, 0.27 nM (inactive). Take `CCOc1ccccc1C(=O)Nc1ccccc1-c1ccccc1`: the PGE2 EC50 with compound was 0.2 nM (inactive). `CS(=O)(=O)N(Cc1ccccc1)c1ccccc1C(=O)Nc1ccccc1C(=O)NCc1ccco1`: the PGE2 EC50 with compound was 56.6 nM (inactive). As to `CCc1cc2cc(C)cc(C)c2nc1SCC(=O)N1CCCC1`, the PGE2 EC50 with compound was 0.43 nM (inactive). In the case of `CCOC(=O)Cn1c(=S)[nH]c2c(oc3ccc(Cl)cc32)c1=O` it was 6.72 nM (inactive); in that of `CCOc1ccc(OCC)c(NC(=O)CN2CCN(c3ccc(C)cc3C)CC2)c1`, 0.77 nM (inactive); in that of `C=CCCC1(C)C(=O)N(c2ccccc2)c2ccccc21` (centres undefined), 0.41 nM (inactive). For `CC1Cc2ccccc2N1CC(=O)NC(c1ccccc1)c1ccccc1` (centres undefined) the value was 0.52 nM (inactive); for `CCOc1cccc(CNc2ccc(O)cc2)c1OCc1ccc(Cl)cc1`, 0.78 nM (inactive); for `Cc1cc(C)n(CCOc2ccc(Cl)cc2Cl)n1`, 0.34 nM (inactive).
